Results filed as inconclusive are left out. Calls of active or inactive are those of the source.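 The calls were made as follows, unless noted: active = viability at or below 10% of carrier control in both of two separate runs; inconclusive = viability at or below 10% in only one of the two runs; inactive = the rest.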
Columns and labels:
[1] = reducers of endogenous Her2 protein level, primary screen, SKBR3 breast tumor cells, AlphaScreen, ATP viability (AID 461;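 active = Her2 level under about 52% in both replicate screens, with viability over 70% of control, limit read from the data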;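 as to Her2 level: lower value means less Her2 protein in the cells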;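 as to viability: percent of carrier control wells set as 100% viability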); details: 18-24 h, measured here: SKBR3 viability, ATP luminescence, at 10 µM
[2] = target: Receptor tyrosine-protein kinase erbB-2 (Homo sapiens) (UniProt P04626); assay: as above; details: 18-24 h, at 10 µM, stronger effect = lower value
Sequence of Receptor tyrosine-protein kinase erbB-2 (Homo sapiens) (P04626 whole entry, looked up): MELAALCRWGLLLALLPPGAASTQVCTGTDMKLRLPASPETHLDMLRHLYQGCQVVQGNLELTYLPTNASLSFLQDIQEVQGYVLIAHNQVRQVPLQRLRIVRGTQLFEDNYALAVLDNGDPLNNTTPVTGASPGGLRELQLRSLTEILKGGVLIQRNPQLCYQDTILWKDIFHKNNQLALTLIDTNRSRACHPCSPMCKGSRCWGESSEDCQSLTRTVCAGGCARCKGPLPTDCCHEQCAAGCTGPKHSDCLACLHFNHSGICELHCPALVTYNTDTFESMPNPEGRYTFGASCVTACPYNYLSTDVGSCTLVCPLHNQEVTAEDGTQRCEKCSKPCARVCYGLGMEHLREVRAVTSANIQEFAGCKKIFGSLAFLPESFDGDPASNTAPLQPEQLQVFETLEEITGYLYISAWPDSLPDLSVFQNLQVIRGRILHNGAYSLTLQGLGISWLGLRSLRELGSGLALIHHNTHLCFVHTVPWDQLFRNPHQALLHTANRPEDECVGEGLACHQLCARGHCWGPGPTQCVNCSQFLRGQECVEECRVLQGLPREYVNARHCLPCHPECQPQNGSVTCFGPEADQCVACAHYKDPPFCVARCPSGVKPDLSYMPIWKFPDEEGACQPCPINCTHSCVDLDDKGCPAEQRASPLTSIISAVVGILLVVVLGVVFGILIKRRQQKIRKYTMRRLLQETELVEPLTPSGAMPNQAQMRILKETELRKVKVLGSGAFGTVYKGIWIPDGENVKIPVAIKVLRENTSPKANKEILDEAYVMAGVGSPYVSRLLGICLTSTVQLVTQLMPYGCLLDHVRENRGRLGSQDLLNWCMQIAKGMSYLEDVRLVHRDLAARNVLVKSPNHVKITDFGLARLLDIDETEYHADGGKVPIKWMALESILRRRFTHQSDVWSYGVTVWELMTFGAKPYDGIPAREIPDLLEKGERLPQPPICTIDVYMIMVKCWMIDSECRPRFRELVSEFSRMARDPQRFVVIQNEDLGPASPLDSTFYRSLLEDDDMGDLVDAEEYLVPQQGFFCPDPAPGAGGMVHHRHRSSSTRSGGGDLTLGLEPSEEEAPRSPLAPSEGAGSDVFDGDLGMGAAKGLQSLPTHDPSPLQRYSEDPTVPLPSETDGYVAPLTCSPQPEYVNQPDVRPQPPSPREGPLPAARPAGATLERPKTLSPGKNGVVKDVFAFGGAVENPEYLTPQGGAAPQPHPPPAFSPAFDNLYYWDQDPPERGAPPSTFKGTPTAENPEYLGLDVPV

[3] = SK-BR-3 cell growth inhibitors, pilot screen, 24 h, human (AID 572); details: SK-BR-3 viability, CellTiter-Glo luminescence, at 10 µM, stronger effect = lower value;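 also: compound exposure lasted between 18 and 24 h rather than exactly 24 h; 100% = carrier-treated control wells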
[4] = HUVEC growth inhibition – cell-based, human, primary screen (AID 575;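 active = viability at or below 30% in both replicate assays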;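 also: 100% = median of untreated cell wells with 0.1% DMSO on each plate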); details: HUVEC proliferation, CellTiter-Glo luminescence, 72 h; at 10 µM; stronger effect = lower value
[5] = growth inhibitors of H69AR lung tumor, primary screen, human, duplicate replicates (AID 580;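 active = viability at or under a set limit in both replicates, limit being median viability minus 3 SD, cut at about 48% in these data, passing the limit was not always enough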;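 also: 100% = mean luminescence of untreated wells and 0% = no signal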); details: H69AR lung tumor cells viability, ATP luminescence, 72 h; at 10 µM; stronger effect = lower value
[6] = reversal of MRP1-mediated doxorubicin resistance, pilot screen, H69AR cells, doxorubicin co-treatment (AID 601;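 active = viability loss from added drug above about 55%, and viability with drug at most 40%, in both replicates, limit read from the data, passing the limit was not always enough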); details: CellTiter-Glo, 72 h, at 10 µM; for differential viability (reversal): stronger effect = higher value
[7] = 384-well plate pilot, post-Golgi transport modulator project, inhibition of yeast transport mutant growth (AID 636; in the data active = inhibition above about 31%); details: absorbance 615 nm, about 18 h, stronger effect = higher value
[8] = growth suppression of yeast trafficking mutant, preliminary HTS, modulators of trafficking downstream of Golgi apparatus project, 1536-format plate, OD 615 nm (AID 637; in the data active = inhibition above about 30%); details: yeast transport mutant growth, absorbance 615 nm, 18 h; stronger effect = higher value
[9] = OD615 S. cerevisiae growth inhibition, permissive medium, pilot counter-assay, permissive growth control for S. cerevisiae lifespan shortening project (AID 705;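 active = growth inhibition above 25% in both replicates, a cutoff set 3 SD above the mean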); details: OD615, 24 h, at 10 µM, stronger effect = higher value
[10] = Restrictive medium S. cerevisiae growth inhibition, OD615, pilot screen of yeast lifespan reduction project, restrictive growth control (AID 706;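 active = growth inhibition above a set limit, 3 SD over mean compound inhibition, in both replicates, cut at about 43% in these data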;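 also: modified DeaD lifespan yeast strain shifted to restrictive glucose medium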); details: OD615, 48 h, at 10 µM, stronger effect = higher value
[11] = viability gain of MRP-1-high H69AR cells under doxorubicin, pilot screen, MRP-1 activator project, CellTiter-Glo, duplicate (AID 807;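 active = viability increase at or above a cutoff of the median across tested compounds plus 3 SD, cut at about 8.5% in these data, passing the limit was not always enough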;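 also: compound pretreatment 18-22 h then 72 h combined with doxorubicin; 0% = doxorubicin alone and 100% = vehicle without doxorubicin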); details: H69AR viability with doxorubicin, CellTiter-Glo luminescence; at 10 µM; stronger effect = higher value
[12] = growth suppression of beta-catenin knockout HCT116, pilot screen, human colon tumor cells (AID 823;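 active = cell viability at or below a set limit in both duplicate runs, the limit being the all-compound median minus 4 SD, cut at about 23% in these data, passing the limit was not always enough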;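 also: 0% = wells killed by 20 µM Hyamine and 100% = untreated DMSO cell wells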); details: CellTiter-Glo, 60 h, at 10 µM, stronger effect = lower value
[13] = growth suppression of PTEN-deleted HCT116, pilot screen, cell-based, HCT116 clonal line, CellTiter-Glo (AID 824;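 active = viability at or below 27.92% in each of two runs, the all-compound median minus 4 SD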;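 also: 0% = 20 µM Hyamine control and 100% = vehicle cell control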); details: 60 h, at 10 µM, stronger effect = lower value
[14] = inhibitors of the yeast RAM network, pilot screen, dse1pr::URA3 reporter, 5-FOA selection (AID 869;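 active = inhibition over a set limit, the all-compound mean plus 3 SD, in both replicate runs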;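 also: 0% = DMSO wells with no growth and 100% = 10 µM 1-NA-PP1 with full growth; RAM network block rescues cells from 5-FOA so hits raise OD615 growth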); details: S. cerevisiae dse1pr::URA3 5-FOA growth, OD615, 2 d; at 10 µM; stronger effect = higher value; strain carries analog-sensitive mutant Cbk1 kinase
[15] = H69AR cells + 2 uM doxorubicin, measured here: viability with 2 uM doxorubicin, stronger effect = lower value
[16] = H69AR cells, compound alone cytotoxicity

Compound: NC(=O)CSCc1ccc(Br)cc1
- viability [1]: 100%
- Her2 level [2]: 91.5% (inactive)
- viability [3]: 100% (inactive)
- viability [4]: 98.6% (inactive)
- viability [5]: 108% (inactive)
- differential viability (reversal) ([6]; H69AR cells + 2 uM doxorubicin): 0.415% (inactive)
- viability [6, 15]: 108%
- viability [6, 16]: 108%
- inhibition [7]: -4.67% (inactive)
- inhibition [8]: 2.62% (inactive)

Compound: O=C(O)C1CCCN1c1ncnc2c1oc1ccccc12 (configuration not stated)
- viability [1]: 101%
- Her2 level [2]: 92% (inactive)
- viability [3]: 101% (inactive)
- viability [4]: 81% (inactive)
- viability [5]: 92.3% (inactive)
- differential viability (reversal) ([6]; H69AR cells + 2 uM doxorubicin): -7.12% (inactive)
- viability [6, 15]: 99.4%
- viability [6, 16]: 92.3%
- inhibition [7]: -0.4% (inactive)
- inhibition [8]: -7.1% (inactive)

Compound: O=c1c[n+]([O-])c2ccccc2n1OCc1ccccn1
- viability [1]: 94%
- Her2 level [2]: 89.5% (inactive)
- viability [3]: 94% (inactive)
- viability [4]: 94.7% (inactive)
- viability [5]: 105% (inactive)
- differential viability (reversal) ([6]; H69AR cells + 2 uM doxorubicin): 12.1% (inactive)
- viability [6, 15]: 92.7%
- viability [6, 16]: 105%
- inhibition [7]: -2.11% (inactive)
- inhibition [8]: -4.29% (inactive)

Compound: O=C1c2ccccc2C(Nc2ccc3c(c2)OCCO3)N1Cc1ccco1 (configuration not stated)
- viability [1]: 106%
- Her2 level [2]: 112% (inactive)
- viability [3]: 106% (inactive)
- viability [4]: 87.7% (inactive)
- viability [5]: 80.7% (inactive)
- differential viability (reversal) ([6]; H69AR cells + 2 uM doxorubicin): -22.6% (inactive)
- viability [6, 15]: 103%
- viability [6, 16]: 80.7%
- inhibition [7]: 4.23% (inactive)
- inhibition [8]: -1.5% (inactive)

Compound: CC1CCN(c2oc(-c3cccc4ccccc34)nc2C#N)CC1
- viability [1]: 104%
- Her2 level [2]: 72.5% (inactive)
- viability [3]: 104% (inactive)
- viability [4]: 81.7% (inactive)
- viability [5]: 91.7% (inactive)
- differential viability (reversal) ([6]; H69AR cells + 2 uM doxorubicin): 9.42% (inactive)
- viability [6, 15]: 82.3%
- viability [6, 16]: 91.7%
- inhibition [7]: -5.53% (inactive)
- inhibition [8]: -7.33% (inactive)

Compound: C=CCn1c(SCC(=O)Nc2cccc(OC)c2)nnc1-c1cccnc1
- viability [1]: 92.5%
- Her2 level [2]: 95% (inactive)
- viability [3]: 92.5% (inactive)
- viability [4]: 87.2% (inactive)
- viability [5]: 95.4% (inactive)
- differential viability (reversal) ([6]; H69AR cells + 2 uM doxorubicin): 7.9% (inactive)
- viability [6, 15]: 87.5%
- viability [6, 16]: 95.4%
- inhibition [7]: -6.4% (inactive)
- inhibition [8]: 3.33% (inactive)
- growth inhibition [9]: -11.3% (inactive)
- growth inhibition [10]: -8.35% (inactive)
- viability increase [11]: -2.95% (inactive)
- viability [12]: 99.6% (inactive)
- viability [13]: 96.8% (inactive)
- inhibition [14]: 0.365% (inactive)

Compound: CC(C)COC(=O)C1C2C=CC3(CN(C(C)c4ccc(Br)cc4)C(=O)C13)O2 (configuration not stated)
- viability [1]: 114%
- Her2 level [2]: 100% (inactive)
- viability [3]: 114% (inactive)
- viability [4]: 101% (inactive)
- viability [5]: 94.9% (inactive)
- differential viability (reversal) ([6]; H69AR cells + 2 uM doxorubicin): 11.3% (inactive)
- viability [6, 15]: 83.6%
- viability [6, 16]: 94.9%
- inhibition [7]: -6.53% (inactive)
- inhibition [8]: -5.74% (inactive)
- growth inhibition [9]: -9.09% (inactive)
- growth inhibition [10]: 5.3% (inactive)
- viability increase [11]: -2.82% (inactive)
- viability [12]: 98.3% (inactive)
- viability [13]: 95.8% (inactive)
- inhibition [14]: 0.915% (inactive)

Compound: CC(=O)N1CCc2cc(S(=O)(=O)CCC(=O)Nc3cccc(F)c3)ccc21
- viability [1]: 109%
- Her2 level [2]: 104% (inactive)
- viability [3]: 109% (inactive)
- viability [4]: 97.3% (inactive)
- viability [5]: 93.8% (inactive)
- differential viability (reversal) ([6]; H69AR cells + 2 uM doxorubicin): 13.1% (inactive)
- viability [6, 15]: 80.7%
- viability [6, 16]: 93.8%
- inhibition [7]: -4.74% (inactive)
- inhibition [8]: -1.5% (inactive)

Compound: CC(=O)NCc1cccc(CNC(C)=O)n1
- viability [1]: 84.5%
- Her2 level [2]: 82.5% (inactive)
- viability [3]: 84.5% (inactive)
- viability [4]: 88.4% (inactive)
- viability [5]: 98% (inactive)
- differential viability (reversal) ([6]; H69AR cells + 2 uM doxorubicin): 7.96% (inactive)
- viability [6, 15]: 90.1%
- viability [6, 16]: 98%
- inhibition [7]: -6.8% (inactive)
- inhibition [8]: -6.67% (inactive)

Compound: CCOC(=O)C1CCN(C(=O)Nc2ccc3snnc3c2)CC1
- viability [1]: 96.5%
- Her2 level [2]: 88.5% (inactive)
- viability [3]: 96.5% (inactive)
- viability [4]: 92.2% (inactive)
- viability [5]: 94.9% (inactive)
- differential viability (reversal) ([6]; H69AR cells + 2 uM doxorubicin): 5.87% (inactive)
- viability [6, 15]: 89%
- viability [6, 16]: 94.9%
- inhibition [7]: -6.08% (inactive)
- inhibition [8]: -0.67% (inactive)

Compound: CCOc1ccc(/C=N/n2cnnc2)cc1
- viability [1]: 101%
- Her2 level [2]: 94.5% (inactive)
- viability [3]: 101% (inactive)
- viability [4]: 78.8% (inactive)
- viability [5]: 96.7% (inactive)
- differential viability (reversal) ([6]; H69AR cells + 2 uM doxorubicin): 7.86% (inactive)
- viability [6, 15]: 88.9%
- viability [6, 16]: 96.7%
- inhibition [7]: -0.52% (inactive)
- inhibition [8]: -3.93% (inactive)

Compound: Cc1onc(-c2ccccc2)c1C(=O)N1CCOCC1
- viability [1]: 110%
- Her2 level [2]: 87% (inactive)
- viability [3]: 110% (inactive)
- viability [4]: 99.3% (inactive)
- viability [5]: 107% (inactive)
- differential viability (reversal) ([6]; H69AR cells + 2 uM doxorubicin): 12.6% (inactive)
- viability [6, 15]: 94.4%
- viability [6, 16]: 107%
- inhibition [7]: -3.42% (inactive)
- inhibition [8]: -2.83% (inactive)

Compound: O=C1c2ccccc2C(=O)N1CCCn1nnc(-c2ccc(N3CCOCC3)cc2)n1
- viability [1]: 110%
- Her2 level [2]: 90.5% (inactive)
- viability [3]: 110% (inactive)
- viability [4]: 103% (inactive)
- viability [5]: 95.9% (inactive)
- differential viability (reversal) ([6]; H69AR cells + 2 uM doxorubicin): 0.795% (inactive)
- viability [6, 15]: 95.1%
- viability [6, 16]: 95.9%
- inhibition [7]: -4.53% (inactive)
- inhibition [8]: -4.43% (inactive)

Compound: CCSc1nnc(-c2ccc(OC)cc2)o1
- viability [1]: 100%
- Her2 level [2]: 93.5% (inactive)
- viability [3]: 100% (inactive)
- viability [4]: 92.7% (inactive)
- viability [5]: 81.2% (inactive)
- differential viability (reversal) ([6]; H69AR cells + 2 uM doxorubicin): -10.4% (inactive)
- viability [6, 15]: 91.6%
- viability [6, 16]: 81.2%
- inhibition [7]: -0.51% (inactive)
- inhibition [8]: -11% (inactive)

Compound: CCNC(=O)C1CC(=O)N(Cc2ccc3c(c2)OCO3)C(=Nc2ccc(OCC)cc2)S1 (configuration not stated)
- viability [1]: 94.5%
- Her2 level [2]: 76% (inactive)
- viability [3]: 94.5% (inactive)
- viability [4]: 48.6% (inactive)
- viability [5]: 66.1% (inactive)
- differential viability (reversal) ([6]; H69AR cells + 2 uM doxorubicin): 2.95% (inactive)
- viability [6, 15]: 63.1%
- viability [6, 16]: 66.1%
- inhibition [7]: -2.11% (inactive)
- inhibition [8]: 6.89% (inactive)
